# Screens (PubChem BioAssay)
# Rows were chosen to be rich in hits. Some 18% of all compounds tested hit in one or more screens of this group.
# TDP1 cell noCPT: qHTS for Inhibitors of human tyrosyl-DNA phosphodiesterase 1 (TDP1): qHTS in cells in absence of CPT; DT40 Tdp1-/- hTDP1 cells, no CPT, ATP luminescence, 48 h; actives 15% (n = 420,000); AID 686978, 2013; Potency, µM (highest dose often 46.2 µM), most hits filed as inhibitors; note: nearly all actives have a fitted effect of over 55% in size
#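 Readout: luminescence from CellTiter-Glo after 30 min in the dark at RT. Cells: DT40 Tdp1-/- with stable hTDP1, 400/well. Exposure: compounds alone, ≥48 hr, 37 °C.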
# TDP1 cell CPT: qHTS for Inhibitors of human tyrosyl-DNA phosphodiesterase 1 (TDP1): qHTS in cells in presence of CPT; Potency, µM (doses to about 46.2 µM), most hits filed as inhibitors; AID 686979, 2013; chicken DT40 Tdp1-/-;hTDP1 cells + 20 nM CPT, ATP luminescence, 48 h; actives 12% (n = 420,000); note: nearly all actives have a fitted effect of over 55% in size
#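 Chicken DT40 Tdp1-/- cells complemented with human TDP1, 400 cells/well, exposed to compounds plus 20 nM camptothecin for at least 48 h at 37 C; viability read as ATP content by CellTiter-Glo luminescence.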
# VP16 counter: VP16 counterscreen qHTS for inhibitors of ROR gamma transcriptional activity; Drosophila S2 Gal4-VP16 UAS-luciferase, luminescence, 20 h; Potency, µM (doses to about 53.6 µM), usual class: inhibitors; actives 3.5% (n = 310,000); AID 2546, 2010;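 note: Gal4-VP16 expression switched on by copper sulfate through the metallothionein promoter; nearly all actives have a fitted effect of over 50% in size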
# IL-1B inflam inh: qHTS for Inhibitors of Inflammasome Signaling: IL-1-beta AlphaLISA Primary Screen; THP-1 LPS/ATP IL-1B secretion, AlphaLISA, 16 h; hits give low values; activity change, % at 57.5 µM; actives 4.7% (n = 360,000); in the data active = activity change below about -50%; inconclusive = mostly about -30% to -49%
#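 THP-1 cells pretreated 1 hr with compounds (up to 57.5 uM final), then stimulated with LPS (250 ng/mL final) plus ATP (1.25 mM final); secreted IL-1B measured by AlphaLISA after 16 hr, decreased signal indicating inhibition.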
# LDHA block: qHTS assay for inhibitors of human lactate dehydrogenase. purified LDHA, NADH/diaphorase-resazurin fluorescence; hits give low values. actives 0.15% (n = 480,000). L-lactate dehydrogenase A chain (Homo sapiens), P00338. activity change, % (values are at about 110 or 230 µM); in the data active = activity change below about -30%; inconclusive = mostly about -25% to -30%
#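 Human LDH5 at 2 nM final in Tris HCl pH 7.4 with 0.06 mM NADH and 0.2 mM pyruvate, reacted 5 minutes at room temperature. Remaining NADH coupled via diaphorase/resazurin; resorufin fluorescence read at 0 and 20 minutes, normalized to enzyme-free and DMSO wells.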
# RORgamma inh: qHTS for inhibitors of ROR gamma transcriptional activity; AID 2551, 2010; Nuclear receptor ROR-gamma (Mus musculus), P51450; actives 5.4% (n = 310,000); Drosophila S2 Gal4-RORgamma UAS-luciferase reporter, 20 h; Potency, µM (series often up to 53.6 µM), most hits filed as inhibitors; note: nearly all actives have a fitted effect of over 60% in size
# Target sequence (P51450 whole entry, looked up, the tested form may be a part): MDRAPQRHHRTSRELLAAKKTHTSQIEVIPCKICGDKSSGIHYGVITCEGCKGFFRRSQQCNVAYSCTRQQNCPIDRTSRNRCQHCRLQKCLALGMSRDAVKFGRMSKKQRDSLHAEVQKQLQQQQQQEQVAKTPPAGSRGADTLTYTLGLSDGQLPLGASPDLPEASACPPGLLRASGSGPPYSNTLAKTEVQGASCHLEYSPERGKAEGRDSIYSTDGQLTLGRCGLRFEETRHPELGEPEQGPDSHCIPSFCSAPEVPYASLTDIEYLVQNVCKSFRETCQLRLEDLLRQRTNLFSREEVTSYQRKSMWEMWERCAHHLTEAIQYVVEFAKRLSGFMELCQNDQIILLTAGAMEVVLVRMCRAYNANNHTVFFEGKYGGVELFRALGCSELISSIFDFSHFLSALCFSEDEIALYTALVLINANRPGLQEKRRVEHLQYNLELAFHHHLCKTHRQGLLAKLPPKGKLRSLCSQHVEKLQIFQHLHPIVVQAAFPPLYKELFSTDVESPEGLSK
#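 Using a luciferase readout, inhibitors were identified by reduced reporter activity in Drosophila cells coexpressing a copper-inducible Gal4–ROR gamma fusion and UAS-driven Photinus luciferase, incubated 20 hr after 700 uM copper sulfate.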
# A number is an active result; - = inactive; ? = inconclusive; . = no result given; ! = a repeat was not active; [ ] = remark or other dose. Unless noted, calls come from the whole dose curve; as a rule, active = well fitted curve in the direction sought with a large enough effect; inconclusive = small, poorly fitted or top-dose-only effect, or another doubt; inactive = no such curve, though single readings can be large; an effect the other way counts as inactive or inconclusive.
SMILES,TDP1 cell noCPT,TDP1 cell CPT,VP16 counter,IL-1B inflam inh,LDHA block,RORgamma inh
CC(=O)/C(CN1CCCCC1)=N\O,-,-,-,-,-,-
CCOC(=O)c1c(-c2ccccc2)nnn1-c1nc(OC)nc(N2CCOCC2)n1,16µM,23µM,-,-,-,-
Cc1cc(/C=C(\C#N)c2nc3ccccc3[nH]2)cc2c1OC(C)C2 (configuration not stated),.,.,.,.,-,.
COc1ccc2c3c(cccc13)C(=O)CC2,21µM,18µM,-,?,-,-
CC(NC(=O)c1cc(F)cc(F)c1)C1CC2CCC1C2 (configuration not stated),.,.,.,.,-,.
CC(C)NC(=O)CC1(C(=O)NCc2ccccc2)CCCC1,.,.,.,.,-,.
CCN(CC)C(=O)Cn1c(=O)n(Cc2ccc(F)cc2)c(=O)c2sccc21,?,9.2µM,-,-,-,-
CC(=O)NC(C)(c1ccccc1)c1nc(-c2ccc(F)c(Cl)c2)cs1 (configuration not stated),23µM,15µM,.,-,-,.
CC(NC(=O)c1ccco1)C(c1cccs1)N1CCN(c2ccc(F)cc2)CC1 (configuration not stated),23.1µM,18.4µM,?,-72.3,-,-
FC(F)(F)c1cc(CN2CC[C@@]3(CCCNC3)C2)cc(C(F)(F)F)c1,15µM,?,-,.,.,-
Cc1[nH]c2c(ccc3ccccc32)c1C,.,.,.,.,-,.
COc1ccc(CC(=O)NCCc2sc(-c3ccc(Cl)cc3)nc2C)cc1OC,21µM,?,.,.,-,.
O=C(c1ccco1)N1CCc2[nH]nc(-c3ccc(Cl)cc3)c2C1,-,-,-,-72,-,-
CCOC(=O)C1CCN(c2cc3c(cc2NC(=O)c2ccccc2OCC)n(C)c(=O)n3C)CC1,5.8µM,21µM,-,-,-,-
CCOc1cccc(=O)c2c(C)n(Cc3ccccc3)c(C)c12,-,-,-,-,-,-
O=C(O)CCCCCn1c(SCC(=O)c2ccc(O)c(O)c2)nc2ccsc2c1=O,-,-,-,-,-,-
Cc1ccc(C)c(Cn2c3ccccc3c3cnn(CC(=O)NCCc4ccccc4)c(=O)c32)c1,-,?,.,.,-,.
COc1cccc(Cn2c(=O)n(-c3cccc(Cl)c3)c(=O)c3c4c(sc32)CN(C(C)=O)CC4)c1,18.4µM,?,.,.,-,.
COc1cc(C(=O)NCc2coc(-c3cccs3)n2)ccc1C,.,.,.,.,-,.
O=C(O)C1=C(C2CCCCC2)C(=O)c2ccccc21,-,-,.,-55,-,.
CC(C)(C)NC(=O)C(c1ccncc1)N(Cc1cccs1)C(=O)Cn1nnc(-c2ccc(F)cc2)n1 (configuration not stated),-,?,-,-,-,-
Cc1ccccc1C(=O)Nc1ccnn1C1CCN(Cc2cccnc2)CC1,-,-,-,-,-,-
CC(=O)Nc1ccc(S(=O)(=O)Nc2ccc3c(c2)CCC3)cc1,13µM,-,?,-,-,?
O=C(O)c1ccc(-n2cccc2/C=C2\SC(=O)N(Cc3cccc(Cl)c3)C2=O)cc1,.,.,.,.,-,.
CC(=O)OCCCN(C)CC/C=C1/c2ccccc2CSc2ccccc21,?,?,.,-70,-,.
SMILES,TDP1 cell noCPT,TDP1 cell CPT,VP16 counter,IL-1B inflam inh,LDHA block,RORgamma inh
Cc1ccccc1C(=O)Nc1cccc(-c2nc3ccccc3o2)c1,.,.,.,.,-,.
CC(=O)Nc1ccc(-c2ccnc3c2CC(C)(C(=O)NCc2ccncc2)O3)cc1 (configuration not stated),-,-,.,-,-,.
COc1ccc(CNC(=O)c2cc(C3CC3)nc3c2cnn3C(C)C)cc1OC,-,?,.,-,-,.
Nn1cc(-c2ccccc2)nc1SCC(=O)N1CCN(S(=O)(=O)c2ccc(Cl)cc2)CC1,-,-,-,-,-,-
N#CC1(C(=O)Nc2cccc(Cl)c2)CCCC1,.,.,.,.,-,.
CN1CCN(c2ncncc2-c2ccc(N(C)C)cc2)CC1,-,?,-,.,.,-
CC1CCC/C(=N\NC(=S)Nc2ccccc2)C1 (configuration not stated),10µM,8.2µM,?,-,-,7.9µM
Cc1cc(=O)[nH]c(SCC(=O)Nc2nc(-c3ccccc3)cs2)n1,-,-,-,-,-,-
Cc1ccc(CNC(=S)NC2CCCCC2)cc1,?,?,4µM,-,-,4µM
COc1ccc(NC(=O)c2nc[nH]c2C(=O)N(C)CCO)cc1,-,-,.,-,-,.
COc1cc(OC)c2c(-c3cccc(-c4ccc(N(C)C)cc4)c3)cc(=O)oc2c1,1.16µM,1.84µM,-,-,-,-
Cn1c(/N=C/c2c(O)ccc3ccccc23)nc2ccccc21,5.8µM,3.3µM,-,-,-,-
Cc1cccnc1C(NC(=O)C1CCN(CCCc2ccccc2)CC1)c1ccc(Cl)cc1 (configuration not stated),29.1µM,?,.,-57.2,-,.
Cc1ccccc1C(=O)N[C@@H](C)C(=O)O,.,.,.,.,-,.
O=C(c1ccc(OCc2ccncc2)cc1)N1CCN(C2CCS(=O)(=O)C2)CC1 (configuration not stated),.,.,.,.,-,.
COc1ccc(C(C)(O)c2nc(-c3cccc(C#N)c3)cs2)cc1 (configuration not stated),21µM,13µM,.,-,-,.
COc1ccc(Cl)cc1NC(=O)CNc1ccccc1CN(C)C1CCCCC1,?,?,-,-214,-,-
COc1ccccc1Cc1c(-c2cccc(Cl)c2)nc2ccc(Br)cn12,20.6µM,23.1µM,.,-,-,.
CC(Oc1ccc(Cl)cc1Cl)C(=O)NC(=S)N1CCc2ccccc21 (configuration not stated),?,?,0.89µM,-,-,0.71µM
Cc1cccc(NC(=S)NNC(=O)c2cccc([N+](=O)[O-])c2)c1,-,-,-,-,-,-
Cc1ccc(N2CC(C(=O)NCCS(=O)(=O)N3CCN(c4ccccc4F)CC3)CC2=O)cc1 (configuration not stated),?,14.6µM!,-,-,-,-
CC(=O)OC[C@H]1O[C@@H](Sc2cccc3cccnc23)[C@H](OC(C)=O)[C@@H](OC(C)=O)[C@H]1OC(C)=O,-,18.4µM,-,-,-,?
COc1ccccc1CNC(=O)CC1N=C2c3ccccc3N=C(SCC(=O)Nc3ccc(F)cc3)N2C1=O (configuration not stated),?,26µM,.,.,-,.
Cc1nc(-c2ccccn2)n[nH]1,.,.,.,.,-,.
CCCCCCN1C[C@@H](n2cc(C3CC3)nn2)[C@H](O)C[C@@H]1c1ccc(OC)cc1,15µM,18µM,.,?,-,.
CCN(CC(=O)Nc1cc(Cl)ccc1OC)CC(=O)NC1CCS(=O)(=O)C1 (configuration not stated),-,-,-,-,-36,-
